This is part of a sample that, as a whole, favours compounds with a hit. Of some 83,000 tested, about 20% had one in any assay.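 Cells were grown in 96-well plates and exposed to the test compound at a single concentration for 48 hours; results are reported as percent growth, with values below 10 considered active.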 Unmarked numbers belong to inactive results. Active and inactive are the calls of the source.

One assay has as its system IGROV1 ovarian. The assay can be described thus: NCI-60 one-dose screen, 48 h (100 = growth as untreated, 0 = no growth, -100 = all killed). The following applies: 10 µM unless noted.
On to `CC(C)(CO)N(CCO)CCO`, for which the growth is 113%.
Same read-out and setting: for `CCCCCCCCn1ccc2cc(NC(=O)Cn3cc(CN4CCCCCC4)nn3)ccc21` the value was 52.2%.
On to `COc1cc2cc(Oc3ccc(NC(=O)Nc4ccccc4)cc3)c(C)nc2cc1OCCN1CCCCC1`, for which the growth is 92.3%.
Still for that read-out and setting: as for `CN1CCN(CCCOC(=O)c2c3c(n4ccccc24)C(=O)c2ncccc2C3=O)CC1`, the figure is 4.12% (active); as for `Cc1ccc2[nH]c(-c3ccc(S(C)(=O)=O)cc3)c(/C=N/N=C(N)N)c2c1`, 76.2%; as for `COc1ccc(C/C(C)=C(\c2ccc(O)cc2)c2ccc(OCCN3CCCC3)cc2)cc1`, 103%.
As for `CC1(C)C2CC=C(/C=N/NC(=O)C3CCC(=O)N3)C1C2` (stereo not given), the growth was 109%.
Still for that read-out and setting: as for `COc1ccc2cc(-c3ccc(-c4ccc(C(=N)N)s4)s3)ccc2c1`, the figure is 63%; as for `Cc1nc2sc(C(=O)Nc3ccccc3)c(N)c2cc1C(=O)/C=C/c1ccccc1`, -7.01% (active); as for `O=C1/C(=C/c2ccc(C(F)(F)F)cc2)COc2ccc(O)cc21`, 82.5%.
On the same count and under the same terms, for `Cc1[nH]c(C(=O)Nc2ccc(C(N)=O)cc2NC(C)C)c(Cl)c1Cl` the value was 85.1%; for `Oc1c(CN2CCCC2)cc(COCc2ccccc2)c2cccnc12`, 16.4%; for `CCCCCCCC/C=C\CCCCCCCCOc1ccccc1CC(=O)NCC[N+]1(C)CCCCC1`, 16.5%.
On the same count and under the same terms, as for `O=C1Nc2ccc(F)cc2/C1=C\c1nc(-c2ccccc2F)n2ccccc12`, the figure is 75.5%; as for `CN(C)Cc1ccc(C(=O)Nc2ccc3ncnc(Nc4ccc(Oc5cccc(F)c5)c(Cl)c4)c3c2)cc1`, -50.7% (active).
For `CCNC(=O)Oc1ccc(/C(=C(/C)Cc2ccc(OC)cc2)c2ccc(OCCN3CCCC3)cc2)cc1`, the growth is 88%.
Same read-out and setting: as for `Cc1cscc(C)c1=S`, the figure is 77%; as for `CC(=O)N/C(=C1/OC(C(O)C(O)C(O)CO)CN1C)[P+](c1ccccc1)(c1ccccc1)c1ccccc1` (stereo not given), 101%.
Still for that read-out and setting: for `COC(=O)c1c2c(n3ccc(C)cc13)C(=O)c1ccccc1C2=O` the value was 64.5%.
The same measure, in the same setting: for `COc1cc2nc(Nc3cccc(F)c3)nc(Nc3cc(C)[nH]n3)c2cc1OC` the value was -96.1% [20 µM] (active); for `CC1=CCC[C@@H]2C1(C)CC[C@H](C)[C@@]2(C)CC1=CC(=O)C(SC(C)(C)C)=CC1=O` (stereo not given in full), 99.4%.
Consider `O=C(/C=C/c1cccc(Cl)c1)c1cccc(OCCCCOc2cccc(C(=O)/C=C/c3cccc(Cl)c3)c2)c1`, for which the growth was 88.9%.
Regarding `CCCNc1nc2ccccc2c2c(=O)c3cccc(Cl)c3sc12`, the growth was 70.1%.
Turning to `COc1cccc(Nc2ccnc3[nH]c4ccc([N+](=O)[O-])cc4c23)c1`, the growth was 33.1%.
On the same count and under the same terms, for `CCOC(=O)CSc1nc2sc3c(c2c(=O)n1-c1ccc([N+](=O)[O-])cc1)CCCCC3` the value was 68.7%.
Still for that read-out and setting: as for `COc1cccc2c(N=NC(=O)c3ccc(S(N)(=O)=O)cc3)c(O)[nH]c12`, the figure is 101%.
Still for that read-out and setting: as for `Clc1nccc2c(-c3csc(-c4c[nH]c5ccccc45)n3)c[nH]c12`, the figure is 68.6%.
With `COc1cc(/C=N/Nc2ccccc2F)cc(OC)c1OC`, the growth was 86.1%.
The same measure, in the same setting: for `COc1ccc2c(c1)c(-c1nc(-c3cn(C)c4ncccc34)cs1)cn2CCO` the value was 85.2%.
As for `CS(=O)(=O)Cc1cnc(C2OCCO2)s1`, the growth was 97.5%.
Same read-out and setting: as for `COc1ccc(Nc2ncc(C(N)=O)c(NCCCNC(=O)C3CCC3)n2)cc1`, the figure is 66.8%; as for `N#C/C(=C\c1ccc(-c2ccc(Cl)cc2)o1)c1ccc(Cl)cc1`, 23.6%; as for `COc1cc(C(=O)/C=C/c2c(-c3cccs3)nc3ccccn23)cc(OC)c1OC`, 13.1%.
`Fc1ccc(CNc2c3ccccc3nc3ccccc23)cc1`: the growth is 21.9%.
In the case of `COc1cc(Nc2c3ccc(Cl)cc3nc3ccc(OC)cc23)c2ncccc2c1`, the growth was 32.2%.
As for `COc1cc(C2Cc3ncccc3-c3[nH]c(=O)c4cccnc4c32)cc(OC)c1OC` (stereo not given), the growth is 48.6%.
Same read-out and setting: as for `CCc1ccc(CCC(=O)Nc2ncc(Cc3ccc(Cl)cc3)s2)o1`, the figure is 34.8%; as for `N#Cc1c(-c2ccccc2)nc2c(c(-c3ccccc3)nn2-c2ccccc2)c1-c1ccc(N2CCOCC2)cc1`, 87.7%; as for `COc1ccc(NC(=O)c2ccc(C(=O)Nc3ccc(OC)cc3OC)cc2)c(OC)c1`, 54.7%.
Take `CCN=C1C=CC(=C(c2ccc(N(C)C)cc2)c2ccc(N(C)C)cc2)c2ccccc21`: the growth was -7.04% (active).

Another assay concerns OVCAR-3 ovarian. The description is as above. The following applies: 10 µM unless noted.
On to `CC(C)(CO)N(CCO)CCO`, for which the growth is 112%.
Still for that read-out and setting: for `CCCCCCCCn1ccc2cc(NC(=O)Cn3cc(CN4CCCCCC4)nn3)ccc21` the value was 10.1%; for `COc1cc2cc(Oc3ccc(NC(=O)Nc4ccccc4)cc3)c(C)nc2cc1OCCN1CCCCC1`, 101%.
Same read-out and setting: for `CN1CCN(CCCOC(=O)c2c3c(n4ccccc24)C(=O)c2ncccc2C3=O)CC1` the value was 0.457% (active); for `Cc1ccc2[nH]c(-c3ccc(S(C)(=O)=O)cc3)c(/C=N/N=C(N)N)c2c1`, 27.6%.
`COc1ccc(C/C(C)=C(\c2ccc(O)cc2)c2ccc(OCCN3CCCC3)cc2)cc1`: the growth was 108%.
On the same count and under the same terms, as for `CC1(C)C2CC=C(/C=N/NC(=O)C3CCC(=O)N3)C1C2` (stereo not given), the figure is 112%.
Still for that read-out and setting: as for `COc1ccc2cc(-c3ccc(-c4ccc(C(=N)N)s4)s3)ccc2c1`, the figure is -61.1% (active); as for `Cc1nc2sc(C(=O)Nc3ccccc3)c(N)c2cc1C(=O)/C=C/c1ccccc1`, -47.5% (active); as for `O=C1/C(=C/c2ccc(C(F)(F)F)cc2)COc2ccc(O)cc21`, 94.8%.
The same measure, in the same setting: as for `Cc1[nH]c(C(=O)Nc2ccc(C(N)=O)cc2NC(C)C)c(Cl)c1Cl`, the figure is 96.3%; as for `Oc1c(CN2CCCC2)cc(COCc2ccccc2)c2cccnc12`, 18.1%.
On to `CCCCCCCC/C=C\CCCCCCCCOc1ccccc1CC(=O)NCC[N+]1(C)CCCCC1`, for which the growth was 41.3%.
Same read-out and setting: as for `O=C1Nc2ccc(F)cc2/C1=C\c1nc(-c2ccccc2F)n2ccccc12`, the figure is 126%; as for `CN(C)Cc1ccc(C(=O)Nc2ccc3ncnc(Nc4ccc(Oc5cccc(F)c5)c(Cl)c4)c3c2)cc1`, -24.2% (active); as for `CCNC(=O)Oc1ccc(/C(=C(/C)Cc2ccc(OC)cc2)c2ccc(OCCN3CCCC3)cc2)cc1`, 77.5%.
As for `Cc1cscc(C)c1=S`, the growth is 121%.
On to `CC(=O)N/C(=C1/OC(C(O)C(O)C(O)CO)CN1C)[P+](c1ccccc1)(c1ccccc1)c1ccccc1` (stereo not given), for which the growth was 112%.
Take `COC(=O)c1c2c(n3ccc(C)cc13)C(=O)c1ccccc1C2=O`: the growth was 67.6%.
In the case of `COc1cc2nc(Nc3cccc(F)c3)nc(Nc3cc(C)[nH]n3)c2cc1OC`, the growth was -80.2% [20 µM] (active).
As for `CC1=CCC[C@@H]2C1(C)CC[C@H](C)[C@@]2(C)CC1=CC(=O)C(SC(C)(C)C)=CC1=O` (stereo not given in full), the growth was 84.9%.
For the compound `O=C(/C=C/c1cccc(Cl)c1)c1cccc(OCCCCOc2cccc(C(=O)/C=C/c3cccc(Cl)c3)c2)c1`, the growth is 91.9%.
As for `CCCNc1nc2ccccc2c2c(=O)c3cccc(Cl)c3sc12`, the growth was 111%.
As for `COc1cccc(Nc2ccnc3[nH]c4ccc([N+](=O)[O-])cc4c23)c1`, the growth is 46.9%.
The same measure, in the same setting: as for `CCOC(=O)CSc1nc2sc3c(c2c(=O)n1-c1ccc([N+](=O)[O-])cc1)CCCCC3`, the figure is 51.8%; as for `COc1cccc2c(N=NC(=O)c3ccc(S(N)(=O)=O)cc3)c(O)[nH]c12`, 114%.
Still for that read-out and setting: for `Clc1nccc2c(-c3csc(-c4c[nH]c5ccccc45)n3)c[nH]c12` the value was 68.6%; for `COc1cc(/C=N/Nc2ccccc2F)cc(OC)c1OC`, 108%.
`COc1ccc2c(c1)c(-c1nc(-c3cn(C)c4ncccc34)cs1)cn2CCO`: the growth is 99.1%.
Same read-out and setting: as for `CS(=O)(=O)Cc1cnc(C2OCCO2)s1`, the figure is 96.3%.
`COc1ccc(Nc2ncc(C(N)=O)c(NCCCNC(=O)C3CCC3)n2)cc1`: the growth was 88.8%.
Regarding `N#C/C(=C\c1ccc(-c2ccc(Cl)cc2)o1)c1ccc(Cl)cc1`, the growth is 56.4%.
Same read-out and setting: for `COc1cc(C(=O)/C=C/c2c(-c3cccs3)nc3ccccn23)cc(OC)c1OC` the value was -36.5% (active).
On the same count and under the same terms, for `Fc1ccc(CNc2c3ccccc3nc3ccccc23)cc1` the value was 38.7%; for `COc1cc(Nc2c3ccc(Cl)cc3nc3ccc(OC)cc23)c2ncccc2c1`, 33.9%; for `COc1cc(C2Cc3ncccc3-c3[nH]c(=O)c4cccnc4c32)cc(OC)c1OC` (stereo not given), -11.3% (active).
As for `CCc1ccc(CCC(=O)Nc2ncc(Cc3ccc(Cl)cc3)s2)o1`, the growth is 1.07% (active).
Still for that read-out and setting: for `N#Cc1c(-c2ccccc2)nc2c(c(-c3ccccc3)nn2-c2ccccc2)c1-c1ccc(N2CCOCC2)cc1` the value was 96%.
As for `COc1ccc(NC(=O)c2ccc(C(=O)Nc3ccc(OC)cc3OC)cc2)c(OC)c1`, the growth is 90.6%.
The same measure, in the same setting: for `CCN=C1C=CC(=C(c2ccc(N(C)C)cc2)c2ccc(N(C)C)cc2)c2ccccc21` the value was -60.9% (active).

The record behind these values is PubChem BioAssay (NCI).
